# Source: PubChem BioAssay
# Activity calls are given as the source filed them.
# Experiment: E. coli growth modulation, two-sided OD650, primary screen, E. coli filamentation project, strain DRC41, 24 h (AID 1093);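 further: MC1000 strain lacking acrAB efflux and sulA so SOS filamentation is blocked; test concentration not given here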
# Settings: OD650, 24 h, higher = more signal, called active from +8 up or from −8 down
row,Compound,z-score
1,CCOC(=O)[C@H](CC(C)C)NC(=O)CCC1CC(OC(=O)NCc2cccc3ccccc23)CC2(CCCC(COC(=O)NCCC(C)C)O2)O1 (stereo not given in full),-0.77 (inactive)
2,CCOC(=O)[C@H](Cc1ccccc1)NC(=O)CCC1CC(OC(=O)NCCc2ccc(F)cc2)CC2(CCCC(COC(=O)NCCc3ccccc3OC)O2)O1 (stereo not given in full),-0.715 (inactive)
3,CO[C@H](C1CCCCC1)[C@H](C)C=CCC(=O)OCCCc1ccccc1,-0.0775 (inactive)
4,O=C1C[C@@H](O)[C@@H](O)[C@@H]2[C@@H]3C(=O)N(Cc4ccccc4)C(=O)[C@@H]3CC[C@@H]12,-0.174 (inactive)
5,CCN1C(=O)[C@H]2[C@H]3[C@H](O)[C@H](O)CC(=NOCC(C)C)[C@@H]3CC[C@H]2C1=O,-0.637 (inactive)
6,COC(=O)CC=C[C@@H](C)[C@@H](C=NOC[C@H]1O[C@H](c2ccccc2)C=C[C@@H]1Oc1ccc(OC)cc1)OC,-0.19 (inactive)
7,CC(CCN1CCc2nc(-c3ccccc3)c(-c3ccccc3)cc2C1)=NOC[C@@H](O)[C@H]1O[C@@H]2OC(C)(C)O[C@@H]2[C@H]1O,1.23 (inactive)
8,O=C(NN=C1C[C@@H](O)[C@@H](O)[C@@H]2[C@@H]3C(=O)N(C4CCCCC4)C(=O)[C@@H]3CC[C@@H]12)OCc1ccccc1,0.572 (inactive)
9,COc1ccc(O[C@H]2C=C[C@@H](c3ccccc3)O[C@@H]2CON=C(C)CCC(=O)OC[C@H]2O[C@H](c3ccccc3)C=C[C@@H]2Oc2ccc(OC)cc2)cc1,-0.0503 (inactive)

# Experiment: small-molecule microarray binders of probe aLefty2, primary screen, biochemical, biotinylated probe, 635/667 nm fluorescence (AID 1094);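 further: score merges spot fluorescence near 667 nm with spot signal-to-noise ratio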
# Settings: higher = more signal
row,Compound,composite z-score
1,CCOC(=O)NN=C1C[C@@H](O)[C@@H](O)[C@@H]2[C@@H]3C(=O)N([C@@H](C)c4ccccc4)C(=O)[C@@H]3CC[C@@H]12,-0.113
2,COC(=O)[C@@H]1CC[C@H](C)[C@@H](c2ccc(C)cc2)N1C(=O)c1ccc(C=NO[C@@H](C)c2cn([C@H](CO)Cc3ccccc3)nn2)cc1,-0.126
3,O=C1CCCC=C1C(O)CCOC(c1ccccc1)(c1ccccc1)c1ccccc1 (stereo not given),-0.186
4,COC(=O)CC=C[C@@H](C)[C@@H]1C=C[C@H](O)[C@@H](CO)O1,-0.177
5,C[C@@H](ON=C1[C@H]2CCn3c(=O)n(-c4ccccc4)c(=O)n3[C@H]2[C@H](O)[C@@H]2O[C@H]12)c1cn([C@@H]2COC[C@H]2O)nn1,-0.152
6,CO[C@@H]1COC(=O)[C@H](CCSC)NC(=O)CC=C[C@@H](C)COC(=O)CCC[C@H]1C,-0.0225
7,COc1cccc([C@@H]2Oc3ccc(OC)cc3C(=O)[C@H]2O)c1,-0.173
8,C=CC1=C[C@H](O)[C@@H]2O[C@@H]2C12OCCCO2,-0.244
9,CCOC(=O)NN=C1C[C@@H](O)[C@@H](O)[C@@H]2[C@@H]3C(=O)N(Cc4ccccc4)C(=O)[C@@H]3CC[C@H]12,-0.138
10,COC(=O)[C@@H]1CC[C@H](C)[C@@H](c2ccc(C)cc2)N1C(=O)c1ccc(C=NO[C@H](C)c2cn([C@H](CO)Cc3ccccc3)nn2)cc1,0.0943
11,COc1cc(O)c(C(=O)C=Cc2ccc3c(c2)OCO3)c(OC)c1,-0.127
12,CCOC(=O)[C@H](CC(C)C)NC(=O)CCC1CC(OC(=O)NCc2cccc3ccccc23)CC2(CCCC(COC(=O)NCC3CCCCC3)O2)O1 (stereo not given in full),-0.0151
13,Cc1cc2c(c(=O)o1)[C@@H](O)[C@H]1O[C@H]1C2=O,-0.358
14,Cc1ccc(S(=O)(=O)NC(CCc2ccccc2)CC(=O)C(C)(C)C)cc1 (stereo not given),0.422
15,C[C@@H](c1ccccc1)N1C(=O)[C@H]2[C@H]3[C@H](O)[C@H](O)CC(=NO[C@@H]4O[C@H](CO)[C@@H](O)[C@H](O)[C@H]4O)[C@@H]3CC[C@H]2C1=O,-0.126
16,CCN1C(=O)[C@@H]2[C@H]3C(=CC[C@@H]2C1=O)C1(OCCCO1)[C@H]1O[C@H]1[C@H]3O,-0.16
17,CCOC(=O)[C@H](CC(C)C)NC(=O)CCC1CC(OC(=O)NCc2cccc3ccccc23)CC2(CCCC(COC(=O)NCCCN3CCCC3=O)O2)O1 (stereo not given in full),-0.0998
18,CC(=O)OC[C@H]1OC(ON=CC[C@@H]2C=C[C@H](OC(C)=O)[C@@H](COC(C)=O)O2)[C@H](OC(C)=O)[C@@H](OC(C)=O)[C@@H]1OC(C)=O (stereo not given in full),0.106

row,Compound,composite z-score
1,COc1ccc(O[C@@H]2[C@H](O)CO[C@@H]2C=Cc2ccccc2)cc1,-0.238
2,O=C1[C@H]2[C@H]3[C@H](O)[C@H](O)CC(=NOC[C@@H](O)COCc4ccco4)[C@H]3CC[C@H]2C(=O)N1C[C@@H]1CCCO1,-0.138
3,CC(C)=CCCC(C)=CCON=C1C[C@@H](O)[C@@H](O)[C@@H]2[C@@H]3C(=O)N(C(C)(C)C)C(=O)[C@@H]3CC[C@@H]12,-0.0615
4,C#CCCCON=C1C[C@@H](O)[C@@H](O)[C@@H]2[C@@H]3C(=O)N(CCC(=O)OCC)C(=O)[C@@H]3CC[C@H]12,-0.104
5,C[C@H]1CC[C@H]2C(=O)O[C@H](COc3ccc(C(C)(C)C)cc3)CN2[C@@H]1c1ccc(Br)cc1,0.0056
6,CC(C)=CCCC(C)=CCON=C1C[C@@H](O)[C@@H](O)[C@@H]2[C@@H]3C(=O)N(c4cccc(Oc5ccccc5)c4)C(=O)[C@@H]3CC[C@@H]12,-0.124
7,COc1ccc(O[C@H]2C=C[C@@H](c3ccccc3)O[C@@H]2COC(=O)CCC(C)=NOC(C)CN2CCCc3nc(C)c(C)cc32)cc1 (stereo not given in full),-0.0345
8,COC(=O)[C@H](C)NC(=O)CCC1CC(OC(=O)NCc2cccc3ccccc23)CC2(CCCC(COC(=O)NCC(c3ccccc3)c3ccccc3)O2)O1 (stereo not given in full),-0.166
9,C=COC[C@@H]1CN2[C@@H](CC[C@@H](C)[C@@H]2c2ccc(Br)cc2)C(=O)O1,-0.0769
10,CCOC(=O)[C@H](CC(C)C)NC(=O)CCC1CC(OC(=O)NCc2cccc3ccccc23)CC2(CCCC(COC(=O)NCCC(C)C)O2)O1 (stereo not given in full),-0.221
11,CCOC(=O)[C@H](Cc1ccccc1)NC(=O)CCC1CC(OC(=O)NCCc2ccc(F)cc2)CC2(CCCC(COC(=O)NCCc3ccccc3OC)O2)O1 (stereo not given in full),-0.157
12,CO[C@H](C1CCCCC1)[C@H](C)C=CCC(=O)OCCCc1ccccc1,-0.192
13,O=C1C[C@@H](O)[C@@H](O)[C@@H]2[C@@H]3C(=O)N(Cc4ccccc4)C(=O)[C@@H]3CC[C@@H]12,-0.14
14,CCN1C(=O)[C@H]2[C@H]3[C@H](O)[C@H](O)CC(=NOCC(C)C)[C@@H]3CC[C@H]2C1=O,-0.0898
15,COC(=O)CC=C[C@@H](C)[C@@H](C=NOC[C@H]1O[C@H](c2ccccc2)C=C[C@@H]1Oc1ccc(OC)cc1)OC,-0.258
16,CC(CCN1CCc2nc(-c3ccccc3)c(-c3ccccc3)cc2C1)=NOC[C@@H](O)[C@H]1O[C@@H]2OC(C)(C)O[C@@H]2[C@H]1O,-0.342
17,O=C(NN=C1C[C@@H](O)[C@@H](O)[C@@H]2[C@@H]3C(=O)N(C4CCCCC4)C(=O)[C@@H]3CC[C@@H]12)OCc1ccccc1,-0.372
18,COc1ccc(O[C@H]2C=C[C@@H](c3ccccc3)O[C@@H]2CON=C(C)CCC(=O)OC[C@H]2O[C@H](c3ccccc3)C=C[C@@H]2Oc2ccc(OC)cc2)cc1,-0.294
